According to PubChem BioAssay (Tox21):
Unmarked numbers belong to inactive results. Results filed as inconclusive are left out. Where a call stands in place of a potency, no number is given. The source made the active and inactive calls. Calls follow the shape of the dose curve; as a rule, active = well fitted curve in the direction sought with a large enough effect in the repeat runs; inconclusive = weak or mixed curves; inactive = no such curve, though single readings can be large; an effect the other way counts as inactive or inconclusive.

Legend:
[1] = Caspase-3/7 induction in HepG2 cells by small molecules, qHTS assay (AID 1346978); also: nearly all actives have a fitted effect of over 15% in size; also: potency is read from the fitted curve at half-maximal effect
Outline: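 Caspase-3/7 induction was measured by Caspase-Glo 3/7 luminescence (30 min, room temperature) after a 17 hr compound exposure of wild-type HepG2 cells seeded at 2,000 per well and pre-incubated 5 hr.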

[2] = Caspase-3/7 induction in CHO-K1 cells by small molecules, qHTS cell viability counter screen (AID 1346979); also: nearly all actives have a fitted effect of over 35% in size; also: potency is read from the fitted curve at half-maximal effect
Outline: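 Multiplexed with Caspase-Glo 3/7 in CHO-K1 cells, this counter screen added CellTiter-Fluor after 16hr of compound exposure and recorded fluorescence 1hr later.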

[3] = Caspase-3/7 induction in CHO-K1 cells by small molecules, qHTS assay (AID 1346980); also: nearly all actives have a fitted effect of over 15% in size
Outline: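 Luminescent Caspase-Glo 3/7 read (30min, room temperature) quantified apoptosis induction. Cells were wild-type CHO-K1, treated with compound for 17hr at 37 C and 5% CO2.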

[4] = Caspase-3/7 induction in HepG2 cells by small molecules, qHTS cell viability counter screen (AID 1346981); also: series mostly up to about 92 µM; nearly all actives have a fitted effect of over 30% in size
Outline: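 HepG2, WT, 2,000 cells/well; 5 hr pre-incubation 37 C/5% CO2; compound pin-transferred from DMSO; 16 hr exposure; CellTiter-Fluor, 1 hr; fluorescence read.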

[5] = target: Cytochrome P450 2D6 (Homo sapiens) (UniProt P10635); test: Cytochrome P450 Family 2 Subfamily D Member 6 (CYP2D6) small molecule antagonists: luciferase reporter qHTS assay (AID 1671196); also: nearly all actives have a fitted effect of over 50% in size; also: potency is read from the fitted curve at half-maximal effect
Outline: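 Read-out is luminescence from luciferin formed by CYP2D6 turnover of a proluciferin substrate, recorded as relative luminescence units. Reactions ran 1 h at room temperature after NADPH regeneration solution was added.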

[6] = target: Cytochrome P450 2C19 (Homo sapiens) (UniProt P33261); test: Cytochrome P450 Family 2 Subfamily C Member 19 (CYP2C19) small molecule antagonists: luciferase reporter qHTS assay (AID 1671197); also: nearly all actives have a fitted effect of over 65% in size; also: potency is read from the fitted curve at half-maximal effect
Outline: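 Enzyme-substrate mix with proluciferin substrate (P450-Glo CYP2C19 system) preincubated with compounds 10 min at room temperature; NADPH regeneration solution added, 37C for 1 h; detection reagent stops reaction, luminescence read after 20 min. Ketoconazole positive control.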

[7] = target: Cytochrome P450 2C9 (Homo sapiens) (UniProt P11712); test: Cytochrome P450 Family 2 Subfamily C Member 9 (CYP2C9) small molecule antagonists: luciferase reporter qHTS assay (AID 1671198); also: nearly all actives have a fitted effect of over 50% in size; also: potency is read from the fitted curve at half-maximal effect
Outline: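 Enzyme-substrate mix preincubated with compound 10 min at room temperature; reaction started with NADPH regeneration solution, 1 h 37C. Luminescent luciferin product read after 20 min detection reagent.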

[8] = target: Cytochrome P450 1A2 (Homo sapiens) (UniProt P05177); test: Cytochrome P450 Family 1 Subfamily A Member 2 (CYP1A2) small molecule antagonists: luciferase reporter qHTS assay (AID 1671199); also: nearly all actives have a fitted effect of over 50% in size; also: potency is read from the fitted curve at half-maximal effect
Outline: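 P450-Glo CYP1A2, 1536-well qHTS: enzyme/proluciferin substrate + cpd (DMSO), 10 min RT; NADPH regen, 1 h RT; detection reagent, 20 min; luminescence, RLU.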

[9] = target: Voltage-gated inwardly rectifying potassium channel KCNH2 (Homo sapiens) (UniProt Q12809); test: Human Ether-a-go-go-Related Gene (hERG) channel small molecule antagonists: fluorescence cell-based qHTS assay (AID 1671200); also: nearly all actives have a fitted effect of over 50% in size; also: potency is read from the fitted curve at half-maximal effect
Outline: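 Cell line hERG-U2OS; dye FluxOR II, 1 h RT dark; Tl+ stimulus; ex 480/em 540 nm, read each second for 2 min.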

[10] = target: Cytochrome P450 3A4 (Homo sapiens) (UniProt P08684); test: Cytochrome P450 Family 3 Subfamily A Member 4 (CYP3A4) small molecule antagonists: luciferase reporter qHTS assay (AID 1671201); also: nearly all actives have a fitted effect of over 50% in size; also: potency is read from the fitted curve at half-maximal effect
Outline: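 Room-temperature assay throughout: 10 min compound–enzyme/substrate preincubation, 1 h reaction after NADPH regeneration solution, 20 min detection. Luciferin formed from proluciferin substrate is quantified by luminescence.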

[11] = Human pregnane X receptor (PXR) small molecule agonists, qHTS cell viability counter screen (AID 1346977); also: nearly all actives have a fitted effect of over 50% in size; also: potency is read from the fitted curve at half-maximal effect
Outline: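 After a 5hr pre-incubation, PXR-Luc HepG2 cells received compounds plus positive control in DMSO and were kept 24hr at 37C. Cell viability was quantified by fluorescence from CellTiter-Fluor added for the final hour.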

[12] = target: Nuclear receptor subfamily 1 group I member 2 (Homo sapiens) (UniProt O75469); test: Human pregnane X receptor (PXR) small molecule agonists, qHTS assay (AID 1346982); also: nearly all actives have a fitted effect of over 35% in size; also: potency is read from the fitted curve at half-maximal effect
Outline: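 Luciferase signal from ONE-Glo (30 min, room temperature) measured activation of hPXR-driven CYP3A4 reporter expression in PXR-Luc HepG2 cells treated with compounds for 24 hr at 37 C.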

[13] = target: Nuclear receptor subfamily 1 group I member 2 (Rattus norvegicus) (UniProt Q9R1A7); test: Rat pregnane X receptor (rPXR) activation by small molecules, qHTS assay (AID 1346983); conditions: rPXR luciferase reporter cells, One-Glo luminescence, 24 h; max activation: hits give high values; also: nearly all actives have a fitted effect of over 20% in size
Outline: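 Luminescent readout (One-Glo luciferase, 30 min room temperature) followed 24 hr compound treatment at 37 C of rPXR cells plated 2,000 per well and preincubated 5hr; qHTS format with compounds delivered in DMSO.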

[14] = target: Nuclear receptor subfamily 1 group I member 2 (Homo sapiens) (UniProt O75469); test: CYP3A4 induction through human pregnane X receptor (PXR) by small molecules, qHTS assay (AID 1346984); also: nearly all actives have a fitted effect of over 40% in size; also: potency is read from the fitted curve at half-maximal effect
Outline: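 Luminescence readout: luciferase signal after One-Glo (30 min, room temperature), following 3 h at 37C with 3uM final Luciferin-IPA P450 substrate. Cells were DPX-2 (HepG2, PXR/CYP3A4-luc co-transfected) dosed for 24 h.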

[15] = target: Nuclear receptor subfamily 1 group I member 2 (Homo sapiens) (UniProt O75469); test: Human pregnane X receptor (PXR) activation by small molecules, qHTS assay (AID 1346985); also: nearly all actives have a fitted effect of over 40% in size
Outline: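 DPX-2 cells (HepG2 co-transfected with a PXR response element and a CYP3A4-promoter luciferase construct) were seeded at 2,000 per well, rested 5 hr at 37C, then exposed to DMSO-dissolved compounds for 24 hr. Activation was read as luciferase luminescence.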

Sequence of Cytochrome P450 1A2 (Homo sapiens) (P05177 whole entry, looked up): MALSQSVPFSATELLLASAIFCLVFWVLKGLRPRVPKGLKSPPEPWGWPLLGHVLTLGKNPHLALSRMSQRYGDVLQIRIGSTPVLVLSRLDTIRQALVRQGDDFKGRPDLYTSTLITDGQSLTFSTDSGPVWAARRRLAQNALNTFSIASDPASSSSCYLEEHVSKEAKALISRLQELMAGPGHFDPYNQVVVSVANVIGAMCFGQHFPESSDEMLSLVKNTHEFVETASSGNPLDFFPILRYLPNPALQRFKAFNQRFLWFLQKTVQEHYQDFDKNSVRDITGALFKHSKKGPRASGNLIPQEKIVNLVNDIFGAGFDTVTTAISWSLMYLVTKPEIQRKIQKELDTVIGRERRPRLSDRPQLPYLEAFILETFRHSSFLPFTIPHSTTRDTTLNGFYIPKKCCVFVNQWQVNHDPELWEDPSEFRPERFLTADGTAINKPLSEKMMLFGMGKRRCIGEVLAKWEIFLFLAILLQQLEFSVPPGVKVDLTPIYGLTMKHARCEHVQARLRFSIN
Sequence of Nuclear receptor subfamily 1 group I member 2 (Homo sapiens) (O75469 whole entry, looked up): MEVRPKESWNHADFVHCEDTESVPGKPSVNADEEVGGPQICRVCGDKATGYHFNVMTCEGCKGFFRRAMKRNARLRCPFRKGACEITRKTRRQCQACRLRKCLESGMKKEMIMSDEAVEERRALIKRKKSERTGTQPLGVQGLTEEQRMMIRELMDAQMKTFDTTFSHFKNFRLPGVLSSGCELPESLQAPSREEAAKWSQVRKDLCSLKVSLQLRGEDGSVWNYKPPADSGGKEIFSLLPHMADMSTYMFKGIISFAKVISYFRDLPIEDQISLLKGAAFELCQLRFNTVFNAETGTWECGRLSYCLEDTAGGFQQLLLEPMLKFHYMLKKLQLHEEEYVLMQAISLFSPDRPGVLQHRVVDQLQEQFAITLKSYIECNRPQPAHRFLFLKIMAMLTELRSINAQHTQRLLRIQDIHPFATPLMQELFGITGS
Sequence of Cytochrome P450 2C19 (Homo sapiens) (P33261 whole entry, looked up): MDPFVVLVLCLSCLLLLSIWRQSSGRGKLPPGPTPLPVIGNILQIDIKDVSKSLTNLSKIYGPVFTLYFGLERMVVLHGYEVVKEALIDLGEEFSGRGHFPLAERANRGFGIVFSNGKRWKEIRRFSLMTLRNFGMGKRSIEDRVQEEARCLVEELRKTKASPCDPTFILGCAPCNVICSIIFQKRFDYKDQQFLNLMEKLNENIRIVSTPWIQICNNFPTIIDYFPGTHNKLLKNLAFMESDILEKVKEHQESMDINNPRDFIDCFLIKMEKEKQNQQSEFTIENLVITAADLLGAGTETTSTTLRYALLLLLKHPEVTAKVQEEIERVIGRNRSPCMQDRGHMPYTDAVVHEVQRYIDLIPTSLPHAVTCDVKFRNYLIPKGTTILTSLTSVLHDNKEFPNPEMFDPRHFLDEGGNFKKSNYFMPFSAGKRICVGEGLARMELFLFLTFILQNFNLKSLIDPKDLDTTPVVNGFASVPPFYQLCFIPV
Sequence of Cytochrome P450 2C9 (Homo sapiens) (P11712 whole entry, looked up): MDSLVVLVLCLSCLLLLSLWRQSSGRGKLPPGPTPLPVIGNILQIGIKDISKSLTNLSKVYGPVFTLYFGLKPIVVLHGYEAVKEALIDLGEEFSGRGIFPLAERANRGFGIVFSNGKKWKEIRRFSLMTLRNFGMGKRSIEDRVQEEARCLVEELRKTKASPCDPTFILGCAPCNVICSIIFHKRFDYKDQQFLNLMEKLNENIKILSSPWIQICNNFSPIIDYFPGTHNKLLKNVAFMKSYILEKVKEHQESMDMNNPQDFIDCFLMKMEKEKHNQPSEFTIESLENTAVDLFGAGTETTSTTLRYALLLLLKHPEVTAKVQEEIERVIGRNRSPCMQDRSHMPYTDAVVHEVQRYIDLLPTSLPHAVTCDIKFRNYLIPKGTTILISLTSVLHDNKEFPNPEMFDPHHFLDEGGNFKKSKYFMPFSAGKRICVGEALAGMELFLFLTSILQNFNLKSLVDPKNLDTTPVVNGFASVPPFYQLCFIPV
Sequence of Nuclear receptor subfamily 1 group I member 2 (Rattus norvegicus) (Q9R1A7 whole entry, looked up): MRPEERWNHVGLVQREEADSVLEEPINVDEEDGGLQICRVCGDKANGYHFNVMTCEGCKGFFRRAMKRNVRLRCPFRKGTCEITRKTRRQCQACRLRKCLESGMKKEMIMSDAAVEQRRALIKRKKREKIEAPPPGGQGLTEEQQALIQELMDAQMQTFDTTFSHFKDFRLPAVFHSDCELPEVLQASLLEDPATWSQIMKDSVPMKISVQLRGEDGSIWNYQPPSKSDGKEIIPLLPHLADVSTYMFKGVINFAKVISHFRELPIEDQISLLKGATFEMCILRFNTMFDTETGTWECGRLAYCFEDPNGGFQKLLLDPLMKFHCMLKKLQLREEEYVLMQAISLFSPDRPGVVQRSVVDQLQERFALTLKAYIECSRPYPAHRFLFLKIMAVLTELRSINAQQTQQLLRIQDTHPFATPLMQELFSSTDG
Sequence of Voltage-gated inwardly rectifying potassium channel KCNH2 (Homo sapiens) (Q12809 whole entry, looked up): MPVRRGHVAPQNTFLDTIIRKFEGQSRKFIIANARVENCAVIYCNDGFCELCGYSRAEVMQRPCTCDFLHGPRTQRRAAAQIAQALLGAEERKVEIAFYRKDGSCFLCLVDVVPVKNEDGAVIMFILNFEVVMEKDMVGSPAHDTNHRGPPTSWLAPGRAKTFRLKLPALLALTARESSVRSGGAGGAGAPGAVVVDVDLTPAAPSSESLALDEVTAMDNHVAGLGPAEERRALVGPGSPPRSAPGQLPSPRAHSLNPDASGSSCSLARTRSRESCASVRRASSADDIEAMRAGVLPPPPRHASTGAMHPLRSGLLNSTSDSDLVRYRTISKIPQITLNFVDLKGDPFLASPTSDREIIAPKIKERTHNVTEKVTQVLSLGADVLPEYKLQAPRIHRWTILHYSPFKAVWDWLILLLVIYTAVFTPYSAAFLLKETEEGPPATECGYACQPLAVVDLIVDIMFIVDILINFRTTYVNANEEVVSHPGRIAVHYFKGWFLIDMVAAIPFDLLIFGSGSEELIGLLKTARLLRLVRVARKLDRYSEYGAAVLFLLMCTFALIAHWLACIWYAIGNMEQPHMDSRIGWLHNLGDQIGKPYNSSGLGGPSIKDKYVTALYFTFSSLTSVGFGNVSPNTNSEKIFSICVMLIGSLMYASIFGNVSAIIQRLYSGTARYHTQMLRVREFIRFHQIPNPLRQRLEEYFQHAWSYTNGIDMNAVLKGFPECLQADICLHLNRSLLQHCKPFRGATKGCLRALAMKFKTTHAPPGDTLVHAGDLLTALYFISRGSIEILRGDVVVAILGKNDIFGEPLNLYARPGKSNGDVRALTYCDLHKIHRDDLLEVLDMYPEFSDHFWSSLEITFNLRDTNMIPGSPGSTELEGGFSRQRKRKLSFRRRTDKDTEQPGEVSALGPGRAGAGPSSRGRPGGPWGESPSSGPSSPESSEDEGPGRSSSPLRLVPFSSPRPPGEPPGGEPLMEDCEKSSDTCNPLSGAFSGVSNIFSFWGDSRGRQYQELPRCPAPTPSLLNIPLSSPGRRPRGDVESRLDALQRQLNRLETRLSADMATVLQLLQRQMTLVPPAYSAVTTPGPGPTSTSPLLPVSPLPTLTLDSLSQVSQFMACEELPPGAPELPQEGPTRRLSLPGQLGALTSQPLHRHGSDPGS
Sequence of Cytochrome P450 2D6 (Homo sapiens) (P10635 whole entry, looked up): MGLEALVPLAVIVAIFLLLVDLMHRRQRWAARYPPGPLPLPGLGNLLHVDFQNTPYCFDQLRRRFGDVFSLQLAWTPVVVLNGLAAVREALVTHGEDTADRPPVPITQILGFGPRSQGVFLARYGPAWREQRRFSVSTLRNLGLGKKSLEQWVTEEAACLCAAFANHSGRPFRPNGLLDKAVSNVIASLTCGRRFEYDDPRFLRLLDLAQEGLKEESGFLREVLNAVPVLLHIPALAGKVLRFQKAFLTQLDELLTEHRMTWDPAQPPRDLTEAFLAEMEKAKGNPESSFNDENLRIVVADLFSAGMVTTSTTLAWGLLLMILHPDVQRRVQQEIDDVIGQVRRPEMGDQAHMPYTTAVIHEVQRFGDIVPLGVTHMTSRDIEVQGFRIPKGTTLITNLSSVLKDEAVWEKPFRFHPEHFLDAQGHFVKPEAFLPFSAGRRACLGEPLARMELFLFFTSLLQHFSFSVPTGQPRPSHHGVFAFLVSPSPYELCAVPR
Sequence of Cytochrome P450 3A4 (Homo sapiens) (P08684 whole entry, looked up): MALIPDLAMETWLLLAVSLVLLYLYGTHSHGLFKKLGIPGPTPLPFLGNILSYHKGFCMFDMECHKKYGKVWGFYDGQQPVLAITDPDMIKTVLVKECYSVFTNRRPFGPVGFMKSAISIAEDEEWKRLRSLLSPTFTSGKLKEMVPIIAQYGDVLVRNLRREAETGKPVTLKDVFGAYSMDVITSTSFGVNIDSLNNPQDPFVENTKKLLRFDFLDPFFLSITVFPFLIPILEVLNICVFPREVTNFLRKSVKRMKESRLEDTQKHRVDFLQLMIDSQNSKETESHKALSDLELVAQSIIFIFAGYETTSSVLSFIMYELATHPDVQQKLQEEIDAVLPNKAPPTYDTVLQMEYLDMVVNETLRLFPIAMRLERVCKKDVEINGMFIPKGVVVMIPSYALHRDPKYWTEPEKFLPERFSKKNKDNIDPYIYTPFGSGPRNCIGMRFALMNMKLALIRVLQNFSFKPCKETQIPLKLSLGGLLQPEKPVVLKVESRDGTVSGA

Row | SMILES | Potency [1] | Potency [2] | outcome [3] | Potency [4] | Potency [5] | Potency [6] | Potency [7] | Potency [8] | Potency [9] | Potency [10] | Potency [11] | Potency [12] | max activation [13] | Potency [14] | Potency [15]
1 | CC(C)(C)c1ccc(OC(=O)c2ccccc2O)cc1 | inactive | inactive | inactive | inactive | inactive | inactive | 31.7 µM (active) | 39.9 µM (active) | inactive | inactive | – | – | – | – | –
2 | CCN(O)CC | inactive | 26.7 µM (active) | – | inactive | inactive | inactive | inactive | – | inactive | inactive | 30 µM (active) | 59.8 µM (active) | – | – | –
3 | C=Cc1ccccc1 | – | inactive | inactive | inactive | inactive | inactive | inactive | inactive | – | inactive | – | inactive | – | – | –
4 | CN1C(=O)CC(c2ccccc2)C1=O (stereo not given) | – | inactive | inactive | inactive | inactive | inactive | – | inactive | inactive | – | inactive | – | -2.73% | – | –
5 | CC(C)NCC(O)COc1ccc(CCOCC2CC2)cc1 (stereo not given) | inactive | inactive | – | inactive | – | – | – | – | inactive | – | inactive | – | – | – | –
6 | O=CCCc1ccccc1 | – | inactive | inactive | inactive | – | 25.2 µM (active) | 35.6 µM (active) | – | inactive | – | – | – | – | – | –
7 | Cc1ccsc1C(=CCCN1CCC[C@@H](C(=O)O)C1)c1sccc1C | – | – | – | inactive | inactive | inactive | inactive | inactive | inactive | – | inactive | inactive | 2.87% | inactive | inactive
8 | CCCCCCOc1ccc(N)cc1 | inactive | – | inactive | inactive | 35.6 µM (active) | 2 µM (active) | 22.4 µM (active) | 3.99 µM (active) | inactive | 35.6 µM (active) | inactive | 48.6 µM (active) | – | – | –
9 | CCCNC(C)C(=O)Nc1c(C)csc1C(=O)OC (stereo not given) | – | inactive | inactive | inactive | inactive | inactive | inactive | – | inactive | inactive | inactive | inactive | -1.55% | inactive | inactive
10 | CCOC(=O)c1cc(=O)c2c(OCC(COc3cccc4oc(C(=O)OCC)cc(=O)c34)OC(=O)[C@@H](N)CCCCN)cccc2o1 | inactive | inactive | inactive | inactive | inactive | inactive | 15.5 µM (active) | – | inactive | – | – | inactive | – | – | –
11 | CN1CCN(C2=Nc3ccccc3Oc3ccc(Cl)cc32)CC1 | inactive | – | inactive | – | 4.9 µM (active) | 8.71 µM (active) | – | inactive | 16.9 µM (active) | – | – | 23.7 µM (active) | -1.38% | 1.26 µM (active) | inactive
12 | NC(=O)Cc1cccc(C(=O)c2ccccc2)c1N | – | inactive | inactive | inactive | inactive | 34.7 µM (active) | inactive | – | inactive | inactive | inactive | inactive | – | – | –
13 | O=C(Cl)c1cccc([N+](=O)[O-])c1 | inactive | – | inactive | inactive | inactive | – | inactive | 34.6 µM (active) | inactive | inactive | – | inactive | – | – | –
14 | CCOC(=O)COc1ccc2c(c1)CC(NCC(O)c1cccc(Cl)c1)CC2 (stereo not given) | 48.9 µM (active) | – | inactive | – | 0.452 µM (active) | 45.2 µM (active) | 35.9 µM (active) | inactive | 1.39 µM (active) | inactive | – | inactive | – | – | –
15 | CCOC(=O)C(Br)c1ccccc1 (stereo not given) | – | inactive | inactive | inactive | inactive | – | 79.6 µM (active) | – | inactive | inactive | – | inactive | – | – | –
16 | ClC(Cl)Cl | inactive | – | inactive | inactive | – | – | – | – | – | – | – | – | 0.159% | – | –
17 | c1ccc(CN(CC2=NCCN2)c2ccccc2)cc1 | inactive | inactive | inactive | inactive | 1.38 µM (active) | – | – | inactive | 19 µM (active) | inactive | – | inactive | -0.824% | inactive | inactive
